Structures are written as SMILES. Inconclusive results are not listed. The source made the active and inactive calls. Calls come from the whole dose curve; as a rule, active = well fitted inhibition curve with a large enough effect in the signal ratio in the repeat runs (not every such curve was filed as active); inconclusive = weak or mixed curves; inactive = flat fitted curve, though single readings scatter; the % refers to the signal ratio.
% is set by controls: 0 for no effect and ±100 for the full control effect; potency is the fitted concentration of half-maximal effect.

Sequence of Progesterone receptor (Homo sapiens) (P06401 whole entry, looked up): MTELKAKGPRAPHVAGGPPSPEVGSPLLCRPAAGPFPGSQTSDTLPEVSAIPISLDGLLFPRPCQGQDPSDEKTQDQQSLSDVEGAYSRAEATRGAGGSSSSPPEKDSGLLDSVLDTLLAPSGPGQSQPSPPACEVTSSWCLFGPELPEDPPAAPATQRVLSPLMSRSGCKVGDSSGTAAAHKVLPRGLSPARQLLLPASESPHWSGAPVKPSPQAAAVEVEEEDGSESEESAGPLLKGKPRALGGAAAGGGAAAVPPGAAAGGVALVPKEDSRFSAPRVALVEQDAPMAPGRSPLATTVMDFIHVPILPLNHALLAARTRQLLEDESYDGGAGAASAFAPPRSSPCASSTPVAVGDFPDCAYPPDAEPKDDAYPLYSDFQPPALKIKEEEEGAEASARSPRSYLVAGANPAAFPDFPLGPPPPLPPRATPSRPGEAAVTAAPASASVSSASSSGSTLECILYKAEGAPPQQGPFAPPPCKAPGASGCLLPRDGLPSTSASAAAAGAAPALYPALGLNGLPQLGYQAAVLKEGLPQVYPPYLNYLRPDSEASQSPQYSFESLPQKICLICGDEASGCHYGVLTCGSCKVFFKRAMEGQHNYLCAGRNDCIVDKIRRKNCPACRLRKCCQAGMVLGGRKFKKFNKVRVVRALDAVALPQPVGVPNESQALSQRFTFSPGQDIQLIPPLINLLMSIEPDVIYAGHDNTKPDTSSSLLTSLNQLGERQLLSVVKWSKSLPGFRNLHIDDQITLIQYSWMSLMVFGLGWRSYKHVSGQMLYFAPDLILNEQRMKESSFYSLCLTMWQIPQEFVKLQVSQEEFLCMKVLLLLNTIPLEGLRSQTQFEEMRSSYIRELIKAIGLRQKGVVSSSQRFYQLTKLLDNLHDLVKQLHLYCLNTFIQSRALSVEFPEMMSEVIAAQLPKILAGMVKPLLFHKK

This assay addresses Progesterone receptor (Homo sapiens) (UniProt P06401). The assay can be described thus: qHTS assay to identify small molecule antagonists of the progesterone receptor (PR) signaling pathway (AID 1346795). Particulars: PR-UAS-bla HEK293T, beta-lactamase FRET ratio, 16 h; series mostly up to 92.4 µM; activity change, negative = inhibition: at the top concentration. The procedure, abridged:
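Antagonist mode with agonist R5020 at 1 nM final and 16 hr incubation at 37C. Reporter was beta-lactamase driven by UAS in HEK293T (PR-UAS-bla), 2% charcoal-stripped serum; signal from LiveBLAzer FRET substrate, 2 hr at room temperature.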
On the technique in general: In qHTS, concentration-response curves come from the screen itself.
In the case of `CCC(Cl)C(Cl)C(Cl)CC(Cl)C(Cl)C(C)Cl` (stereo not given), the Potency is 17.2 µM (active).
Turning to `COC(=O)C1=C(C)NC(C)=C(C(=O)OCCc2ccc(N3CCN(C(c4ccccc4)c4ccccc4)CC3)cc2)C1c1cccc([N+](=O)[O-])c1` (stereo not given), the “activity change, negative = inhibition” value is -15.8% [at 42.5 µM] (inactive).
In the case of `CCCCCCCCCCCCCCCC(=O)OC[C@H](O)[C@H]1OC(=O)C(O)=C1O`, the “activity change, negative = inhibition” value was 1.78% (inactive).
As for `N#CSc1ccc(N)c([N+](=O)[O-])c1`, the Potency is 30.8 µM (active).
For the molecule `COc1cc(-c2ccc(N=C=O)c(OC)c2)ccc1N=C=O`, the “activity change, negative = inhibition” value is 0.133% [at 42.5 µM] (inactive).
For the molecule `CNC(=O)c1ccccc1`, the “activity change, negative = inhibition” value was 7.43% (inactive).
Take `CC(C)(C)NC(=O)[C@@H]1C[C@@H]2CCCC[C@@H]2CN1C[C@@H](O)[C@H](Cc1ccccc1)NC(=O)[C@H](CC(N)=O)NC(=O)c1ccc2ccccc2n1`: the Potency was 49.2 µM (active).
Consider `O=C(O)c1c(Cl)cccc1Cl`, for which the “activity change, negative = inhibition” value was 7.98% (inactive).
As to `NNC(=O)c1cccc(C(=O)NN)c1`, the “activity change, negative = inhibition” value is 9.89% (inactive).
In the case of `CCCCCCCCCCCCCCCS(=O)(=O)Oc1ccccc1`, the “activity change, negative = inhibition” value is -13% [at 42.5 µM] (inactive).
The same measure, in the same setting: next, `C1CCCC1`: 13.9% (inactive); `NNc1nc(-c2ccc(N)cc2)cs1`: -16.6% (inactive).
For the molecule `O=c1cccccc1O`, the “activity change, negative = inhibition” value is -17.9% (inactive).
For `Nc1c(Cl)cc(Cl)cc1Cl`, the “activity change, negative = inhibition” value was 3.73% (inactive).
Consider `Cc1cccc(S(=O)(=O)O)c1C`, for which the “activity change, negative = inhibition” value is 10.2% (inactive).
Consider `CCCCCCCC(=O)[O-].CCCCCCCC(=O)[O-].[Zn+2]`, for which the “activity change, negative = inhibition” value was 8.39% [at 42.5 µM] (inactive).
Regarding `COc1cc(-c2nc(NC(=O)c3cc4cc(C)cc(C)c4n3CC(=O)O)sc2CCC2CCCCC2)c(OC)cc1Cl`, the Potency is 12.5 µM (active).
Same read-out and setting: next, `Cc1ccc(O)c2ncccc12`: 7.5 µM (active).
On the same count and under the same terms, next, `CCCCCOc1ccccc1/C(=C\SC)n1ccnc1`: 3.76 µM (active).
With `C/C=C(\C)C(=O)OCc1ccccc1`, the “activity change, negative = inhibition” value is 6.41% (inactive).

Source of the values: PubChem BioAssay (Tox21).
